# According to PubChem BioAssay (NCATS):
# Records with an inconclusive call do not appear. Unmarked numbers belong to inactive results. Calls come from the whole dose curve; as a rule, active = well fitted inhibition curve with a large enough effect; inconclusive = small, poorly fitted or top-dose-only effect; inactive = no such curve, though single readings can be large or run the other way.
# Target: Cytochrome P450 3A7 (Homo sapiens) (UniProt P24462)
# Test: Cytochrome P450 family 3 subfamily A member 7 (CYP3A7) small molecule antagonists: luciferase biochemical qHTS assay (AID 1963596); note: nearly all actives have a fitted effect of over 40% in size
# Details: P450-Glo CYP3A7 enzyme luminescence, 1 h; series mostly up to 57.4 µM; activity change, negative = inhibition: at the top concentration
# Description: National Center for Advancing Translational Sciences [NCATS] Assay Overview: Cytochrome P450 (CYP) enzymes are membrane-bound hemeproteins that play a key role in metabolism of drugs and xenobiotics. The CYP3A subfamily is the most abundant, representing 30% of the total adult hepatic CYP content, whereas CYP3A7 is found predominantly in human fetal liver and accounts up to 50% of the total fetal hepatic CYP content. Testing the effect of chemicals on CYP isozymes is useful to minimize the adverse drug reactions and toxicities in the drug development process. Chemicals were tested for their effect on CYP enzyme activities by using P450-Glo (TM) screening systems (Promega Corporation, Madison, WI). These systems provide a luminescent method containing proluciferin substrates and are converted to luciferin products by CYP isozymes. The luciferin products formed are detected with a luciferin detection reagent, and the amount of light produced is proportional to CYP activity. P450-Glo (TM) CYP3A7 screening system (Catalog. No. V8812) was used to detect the compounds that interfere with CYP3A7 activity. The positive control compound used for CYP3A7 assay is ketoconazole (Sigma-Aldrich, St. Louis, MO).
# Assay Protocol Summary: Two ul of enzyme-substrate mix was dispensed into medium binding white/solid 1536-well plates (Greiner Bio-One North America Inc., Monroe, NC) using a Flying Reagent Dispenser (FRD, Aurora Discovery, San Diego, CA). Compounds dissolved in DMSO, and positive control (ketoconazole) were transferred to the assay plates at 23 nl using a Pintool station (Wako, San Diego, CA). The assay plates were incubated at room temperature for 10 min. Then 2 ul of NADPH regeneration solution was added to each well of the assay plates using an FRD and incubated at room temperature for 1 h. The reaction was stopped by adding 4 ul of detection reagent using an FRD and after 20 min incubation at room temperature the luminescence signal was measured using a ViewLux plate reader (Perkin Elmer, Shelton, CT). Data were expressed as relative luminescence units.
# % is set by controls: 0 for no effect and ±100 for the full control effect.
# Chain of Cytochrome P450 3A7 (Homo sapiens) (P24462 whole entry, looked up): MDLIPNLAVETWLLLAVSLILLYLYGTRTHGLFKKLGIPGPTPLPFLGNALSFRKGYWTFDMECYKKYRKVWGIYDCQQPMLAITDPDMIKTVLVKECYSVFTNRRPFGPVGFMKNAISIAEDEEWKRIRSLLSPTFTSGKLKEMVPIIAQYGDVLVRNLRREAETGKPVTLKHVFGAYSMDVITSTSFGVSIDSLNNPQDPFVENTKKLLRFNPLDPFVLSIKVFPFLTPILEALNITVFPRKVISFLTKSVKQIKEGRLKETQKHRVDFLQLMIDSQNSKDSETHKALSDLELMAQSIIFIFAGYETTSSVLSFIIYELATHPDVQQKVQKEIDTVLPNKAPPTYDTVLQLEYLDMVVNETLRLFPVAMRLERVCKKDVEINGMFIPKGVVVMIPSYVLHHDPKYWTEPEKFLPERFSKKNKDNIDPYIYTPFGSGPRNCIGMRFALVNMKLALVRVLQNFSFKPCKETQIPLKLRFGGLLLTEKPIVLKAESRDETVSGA
row,Structure (SMILES),"activity change, negative = inhibition"
1,CCC[C@@H]1C[C@@H](C(=O)N[C@@H]([C@H]2O[C@H](SC)[C@H](O)[C@@H](O)[C@H]2O)[C@@H](C)O)N(C)C1,-21.8%
2,O=C(CO)N1CCC(c2[nH]nc(-c3ccc(Cl)cc3)c2-c2ccncn2)CC1,0%
3,Oc1ccc(Cl)c2cccnc12,-4.89%
4,CC(C)[C@@H]1CC[C@@H](C)CC1=O,11.3%
5,C[S+](=O)([O-])Nc1ccc(-c2ccc3nc(-c4cccc(OC(F)(F)F)c4)[nH]c3c2)cc1,1.4%
6,Cc1ccc(S(=O)(=O)N2CCc3cc(C(=O)Nc4ccc(C(F)(F)F)cc4)ccc32)cc1,-19.4%
7,CCCCNC(=O)NS(=O)(=O)c1ccc(N)cc1,-21.7%
8,CCN1CCN(Cc2ccc(NC(=O)c3ccc(C)c(NC(=O)c4cncc(-c5cccs5)c4)c3)cc2C(F)(F)F)CC1,6.36%
9,O=C(O)CC1CCC(c2ccc(-c3ccc(Nc4ccc(C(F)(F)F)nc4)cn3)cc2)CC1 (stereo not given),0%
10,COc1cc2ncnc(Nc3cc(Br)c(O)c(Br)c3)c2cc1OC,0%
11,Cc1nc(C)c(-c2ccc(C3CCC(CC(=O)O)CC3)cc2)nc1C(N)=O (stereo not given),0.244%
12,Nc1nc(N)c2nc(CNc3ccc(C(=O)N[C@@H](CCC(=O)O)C(=O)O)cc3)cnc2n1,0%
13,COc1nc(C)nc(Cl)c1NC1=NCCN1,-0.531%
14,CCCCS(=O)(=O)N[C@@H](Cc1ccc(OCCCCC2CCNCC2)cc1)C(=O)O,-5.96%
15,Cc1ccc(S(=O)(=O)N[C@@H]2CCCC[C@H]2O)cc1,-7.75%
16,CN(C)CC(=O)N1CCC(c2ccc(NC(=O)c3ncc(C#N)[nH]3)c(C3=CCCCC3)c2)CC1,-9.22%
17,COc1cc(OC)cc(OC)c1,1.4%
18,CCCCCCCCCCOc1cc2c(=O)c(C(=O)OCC)c[nH]c2cc1OCC,9.06% [at 4.83 µM]
19,O=C(Nc1ccc(Cl)c(Cl)c1)C1CC1,42.6%
20,CCOC(=O)c1ccc(Nc2nc3nonc3nc2Nc2cccc(C)c2C)cc1,15.4%

row,Structure (SMILES),"activity change, negative = inhibition"
1,CN(C)CC1CCOC1(c1ccccc1)c1ccccc1 (stereo not given),16.7% [at 23.9 µM]
2,CCCCc1nc2cc(C=CC(=O)NO)ccc2n1CCN(CC)CC,0%
3,COc1ccc(CNC(=O)c2nc(SCc3ccccc3F)ncc2Cl)cc1,0%
4,O=C(O)/C=C\C(=O)O,3.15%
5,CNC(C)C(=O)NC(C(=O)N1CCCC1C(=O)Nc1cccc2ncccc12)C(C)C (stereo not given),-21.2%
6,O=C(/C=C/c1ccc(O)c(O)c1)O[C@@H]1C[C@@](OC(=O)/C=C/c2ccc(O)c(O)c2)(C(=O)O)C[C@@H](O)[C@@H]1O,-19.9%
7,CNS(=O)(=O)c1ccccc1Nc1nc(Nc2ccc(N3CCN(C)CC3)cc2OC)ncc1Br,0%
8,O=P(O)(O)OCC(O)CO (stereo not given),-2.4%
9,CCN(CC)CCCC(C)Nc1ccnc2cc(Cl)ccc12 (stereo not given),-24.4% [at 23.9 µM]
10,NCCNCCNCCN,18.8%
11,CCCCCCCCCCC(CO)CCCCCCCC (stereo not given),-15.3%
12,N[C@@H]1CCCCN(c2c(F)cc3c(=O)c(C(=O)O)cn(C4CC4)c3c2Cl)C1,0.739%
13,Cc1cccc(OCC(O)CNC(C)(C)C)c1C (stereo not given),0.168%
14,O=C(Nc1ccc(N2CCC(C(=O)N3CCOCC3)CC2)cc1)c1cnc(Oc2ccccc2)nc1,-23.9%
15,CNC(=O)c1cc(Oc2ccc3nc(N[C@@H]4CCCC[C@H]4O)sc3c2)ccn1,0.7%
16,COC(=O)/C=C\C(=O)OC,-26%
17,O=C(O)c1ccccn1,21.3%
18,Cc1c(N(C)CS(=O)(=O)O)c(=O)n(-c2ccccc2)n1C,-2.53%
19,CCCNC(C)C(=O)Nc1c(C)csc1C(=O)OC (stereo not given),12.3%
20,CN(C)C(=O)Oc1cccc([N+](C)(C)C)c1,2.08%
